# Experimental data: PubChem BioAssay (Tox21)
# Records with an inconclusive call do not appear. A call without a number means that no potency is given here. Values without a mark were called inactive. Activity calls are given as the source filed them. Calls follow the shape of the dose curve; as a rule, active = well fitted curve in the direction sought with a large enough effect in the repeat runs; inconclusive = weak or mixed curves; inactive = no such curve, though single readings can be large; an effect the other way counts as inactive or inconclusive.
# Assays:
# [1] = molecular target: Cytochrome P450 2C9 (Homo sapiens) (UniProt P11712); assay: Cytochrome P450 Family 2 Subfamily C Member 9 (CYP2C9) small molecule antagonists: luciferase reporter qHTS assay (AID 1671198); as to activity change, negative = inhibition: series mostly up to about 120 µM
# Sequence of Cytochrome P450 2C9 (Homo sapiens) (P11712 whole entry, looked up): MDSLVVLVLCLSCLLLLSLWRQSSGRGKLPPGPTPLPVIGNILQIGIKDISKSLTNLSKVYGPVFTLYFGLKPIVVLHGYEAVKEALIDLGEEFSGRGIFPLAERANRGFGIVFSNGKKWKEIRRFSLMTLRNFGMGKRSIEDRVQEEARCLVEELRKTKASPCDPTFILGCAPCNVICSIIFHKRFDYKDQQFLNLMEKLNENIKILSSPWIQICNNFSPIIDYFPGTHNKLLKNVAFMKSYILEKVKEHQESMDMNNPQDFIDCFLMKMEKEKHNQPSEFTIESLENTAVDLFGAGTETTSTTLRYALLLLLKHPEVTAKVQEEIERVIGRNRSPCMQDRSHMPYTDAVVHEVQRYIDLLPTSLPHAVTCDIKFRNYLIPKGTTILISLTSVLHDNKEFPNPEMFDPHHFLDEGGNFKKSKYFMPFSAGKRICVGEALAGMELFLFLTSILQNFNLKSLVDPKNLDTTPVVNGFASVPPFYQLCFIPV
# How it was run: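 P450-Glo proluciferin substrate with CYP2C9 enzyme; 10 min RT preincubation, then NADPH regeneration 1 h at 37C; luciferin detection reagent 20 min RT, luminescence in relative luminescence units.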
# [2] = molecular target: Cytochrome P450 1A2 (Homo sapiens) (UniProt P05177); assay: Cytochrome P450 Family 1 Subfamily A Member 2 (CYP1A2) small molecule antagonists: luciferase reporter qHTS assay (AID 1671199); as to activity change, negative = inhibition: series mostly up to about 120 µM
# Sequence of Cytochrome P450 1A2 (Homo sapiens) (P05177 whole entry, looked up): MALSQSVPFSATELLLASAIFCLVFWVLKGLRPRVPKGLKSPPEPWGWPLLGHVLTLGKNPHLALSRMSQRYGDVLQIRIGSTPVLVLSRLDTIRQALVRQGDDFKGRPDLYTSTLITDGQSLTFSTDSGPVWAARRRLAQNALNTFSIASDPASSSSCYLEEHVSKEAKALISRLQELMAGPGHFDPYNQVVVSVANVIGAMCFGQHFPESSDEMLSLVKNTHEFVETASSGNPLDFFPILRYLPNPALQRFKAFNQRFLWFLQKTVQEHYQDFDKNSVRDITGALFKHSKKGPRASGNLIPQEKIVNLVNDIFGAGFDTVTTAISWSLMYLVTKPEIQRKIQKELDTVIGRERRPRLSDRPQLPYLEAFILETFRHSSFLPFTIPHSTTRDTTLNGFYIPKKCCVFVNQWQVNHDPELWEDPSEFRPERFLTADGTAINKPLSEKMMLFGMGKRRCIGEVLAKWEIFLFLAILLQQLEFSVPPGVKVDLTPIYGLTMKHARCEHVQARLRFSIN
# How it was run: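 P450-Glo CYP1A2, 1536-well qHTS: enzyme/proluciferin substrate + cpd (DMSO), 10 min RT; NADPH regen, 1 h RT; detection reagent, 20 min; luminescence, RLU.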
# [3] = molecular target: Voltage-gated inwardly rectifying potassium channel KCNH2 (Homo sapiens) (UniProt Q12809); assay: Human Ether-a-go-go-Related Gene (hERG) channel small molecule antagonists: fluorescence cell-based qHTS assay (AID 1671200);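 as to activity change, negative = inhibition: hERG-expressing U2OS cells given a thallium stimulus after FluxOR II dye loading; series mostly up to about 77 µM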
# Sequence of Voltage-gated inwardly rectifying potassium channel KCNH2 (Homo sapiens) (Q12809 whole entry, looked up): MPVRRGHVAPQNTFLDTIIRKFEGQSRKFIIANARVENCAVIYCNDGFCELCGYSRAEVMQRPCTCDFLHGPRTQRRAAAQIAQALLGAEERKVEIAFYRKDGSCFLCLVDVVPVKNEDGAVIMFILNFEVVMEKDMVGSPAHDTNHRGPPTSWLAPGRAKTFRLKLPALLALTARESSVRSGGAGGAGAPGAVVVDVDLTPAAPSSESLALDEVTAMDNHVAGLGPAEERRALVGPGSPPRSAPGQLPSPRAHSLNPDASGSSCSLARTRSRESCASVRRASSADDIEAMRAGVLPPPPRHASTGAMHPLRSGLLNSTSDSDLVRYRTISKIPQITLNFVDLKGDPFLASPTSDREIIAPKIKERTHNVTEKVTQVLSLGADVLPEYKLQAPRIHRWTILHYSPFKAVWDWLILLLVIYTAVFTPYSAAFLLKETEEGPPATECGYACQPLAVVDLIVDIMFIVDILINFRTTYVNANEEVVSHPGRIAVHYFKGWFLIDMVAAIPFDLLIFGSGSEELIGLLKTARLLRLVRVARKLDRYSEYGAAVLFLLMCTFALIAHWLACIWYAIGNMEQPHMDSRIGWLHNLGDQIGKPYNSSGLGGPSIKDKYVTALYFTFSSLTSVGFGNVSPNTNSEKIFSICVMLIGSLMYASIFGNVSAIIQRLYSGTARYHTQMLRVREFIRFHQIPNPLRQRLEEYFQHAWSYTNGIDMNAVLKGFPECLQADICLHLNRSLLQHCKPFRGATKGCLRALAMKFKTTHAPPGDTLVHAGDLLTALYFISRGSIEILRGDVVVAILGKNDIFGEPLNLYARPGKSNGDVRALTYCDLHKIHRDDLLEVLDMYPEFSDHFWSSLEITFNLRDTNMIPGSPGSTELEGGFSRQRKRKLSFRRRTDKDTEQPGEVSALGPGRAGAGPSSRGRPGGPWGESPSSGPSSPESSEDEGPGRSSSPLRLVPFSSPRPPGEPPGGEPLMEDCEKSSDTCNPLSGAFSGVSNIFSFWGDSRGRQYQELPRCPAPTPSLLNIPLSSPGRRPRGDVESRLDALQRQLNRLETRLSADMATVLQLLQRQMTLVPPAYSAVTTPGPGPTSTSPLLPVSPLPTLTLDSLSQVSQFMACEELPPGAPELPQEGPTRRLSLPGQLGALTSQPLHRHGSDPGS
# How it was run: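 Measured: Tl+ flux via fluorescence (480/540 nm) in hERG-expressing U2OS cells after 1 h dye loading at room temperature.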
# [4] = molecular target: Cytochrome P450 3A4 (Homo sapiens) (UniProt P08684); assay: Cytochrome P450 Family 3 Subfamily A Member 4 (CYP3A4) small molecule antagonists: luciferase reporter qHTS assay (AID 1671201); as to activity change, negative = inhibition: series mostly up to about 120 µM
# Sequence of Cytochrome P450 3A4 (Homo sapiens) (P08684 whole entry, looked up): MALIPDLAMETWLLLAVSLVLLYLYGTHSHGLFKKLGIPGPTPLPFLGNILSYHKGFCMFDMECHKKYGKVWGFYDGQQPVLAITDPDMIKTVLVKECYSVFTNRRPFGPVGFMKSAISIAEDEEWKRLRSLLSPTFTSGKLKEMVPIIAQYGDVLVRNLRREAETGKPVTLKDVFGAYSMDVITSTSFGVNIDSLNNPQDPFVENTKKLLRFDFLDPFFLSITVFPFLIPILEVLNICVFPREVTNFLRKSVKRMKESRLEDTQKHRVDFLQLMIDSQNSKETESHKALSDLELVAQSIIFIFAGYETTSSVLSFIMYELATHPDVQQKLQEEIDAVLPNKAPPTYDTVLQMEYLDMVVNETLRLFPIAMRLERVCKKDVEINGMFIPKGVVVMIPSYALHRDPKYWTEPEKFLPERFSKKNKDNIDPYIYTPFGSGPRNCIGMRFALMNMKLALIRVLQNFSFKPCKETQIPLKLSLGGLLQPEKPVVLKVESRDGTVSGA
# How it was run: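 Setup: enzyme-substrate mix, compound pin transfer, 10 min RT. Reaction: NADPH regeneration solution, 1 h RT. Readout: detection reagent stops turnover, luminescence measured after 20 min, expressed in relative luminescence units.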
# Also: nearly all actives have a fitted effect of over 50% in size.
# Potency is read from the fitted curve at half-maximal effect.
smiles,measurement,setting,value
CC(C)OC(=O)C(C)N(C(=O)c1ccccc1)c1ccc(F)c(Cl)c1 (stereo not drawn),Potency,[1],7.96 µM (active)
same,Potency,[2],63.3 µM (active)
same,Potency,[3],inactive
same,Potency,[4],89.4 µM (active)
CCCCCCCCCCO[C@@H]1O[C@H](CO)[C@@H](O)[C@H](O)[C@H]1O,Potency,[1],inactive
same,Potency,[2],inactive
same,Potency,[3],inactive
same,Potency,[4],inactive
CN(C)c1ccc(CCO)cc1,Potency,[1],19.9 µM (active)
same,Potency,[2],35.4 µM (active)
same,Potency,[3],inactive
same,Potency,[4],inactive
CCCCC(CC)COC(=O)COc1ccc(Cl)cc1Cl (stereo not drawn),Potency,[1],32.2 µM (active)
same,Potency,[2],25.6 µM (active)
same,Potency,[3],inactive
same,Potency,[4],32.2 µM (active)
Cn1c(=O)cc(Oc2ccc(F)cc2F)c2cnc(NCC(C)(C)O)nc21,Potency,[1],56.4 µM (active)
same,Potency,[2],28.3 µM (active)
same,Potency,[3],inactive
same,Potency,[4],inactive
CCC(C)(C)CC,Potency,[1],inactive
same,Potency,[2],inactive
same,Potency,[3],inactive
same,Potency,[4],inactive
CCOC(=O)Cc1cccc2ccccc12,Potency,[1],inactive
same,Potency,[2],15.9 µM (active)
same,Potency,[3],inactive
same,Potency,[4],inactive
CC1CCC(=O)C1=O (stereo not drawn),Potency,[1],inactive
same,Potency,[2],inactive
same,Potency,[3],inactive
same,Potency,[4],inactive
Brc1c2ccccc2cc2ccccc12,Potency,[1],35.9 µM (active)
same,Potency,[2],0.639 µM (active)
same,Potency,[3],inactive
same,Potency,[4],18 µM (active)
C=C1C(=C/C=C2\CCC[C@]3(C)[C@@H]([C@H](C)/C=C/[C@@H](O)C4CC4)CC[C@@H]23)C[C@@H](O)C[C@@H]1O,Potency,[1],15.5 µM (active)
same,Potency,[2],inactive
same,Potency,[3],inactive
same,Potency,[4],inactive
N=c1ccn2c(n1)O[C@H]1[C@H](O)[C@@H](CO)O[C@H]12,Potency,[1],inactive
same,Potency,[2],inactive
same,Potency,[3],inactive
same,Potency,[4],inactive
CCCCCCCCO[C@@H]1O[C@H](CO)[C@@H](O)[C@H](O)[C@H]1O,Potency,[1],inactive
same,Potency,[2],inactive
same,Potency,[3],inactive
same,Potency,[4],inactive
Cc1[nH]c(C)c(Cl)c(=O)c1Cl,"activity change, negative = inhibition",[1],23.2% [at 23.6 µM]
same,Potency,[2],inactive
same,"activity change, negative = inhibition",[3],-0.502% [at 15.8 µM]
same,"activity change, negative = inhibition",[4],19.3% [at 23.6 µM]
NC(N)=NCCC[C@H](N)C(=O)O,"activity change, negative = inhibition",[1],10.6% [at 10.5 µM]
same,"activity change, negative = inhibition",[2],1.33% [at 10.5 µM]
same,"activity change, negative = inhibition",[3],5.88% [at 6.97 µM]
same,"activity change, negative = inhibition",[4],0.752% [at 10.5 µM]
CCNc1cc(O)ccc1C,Potency,[1],9.92 µM (active)
same,Potency,[2],12.5 µM (active)
same,Potency,[3],inactive
same,Potency,[4],9.92 µM (active)
Cc1ccccc1S(=O)(=O)O,Potency,[1],inactive
same,Potency,[2],inactive
same,Potency,[3],inactive
same,Potency,[4],inactive
CC(CSC(=O)c1ccccc1)C(=O)N1C[C@@H](Sc2ccccc2)C[C@H]1C(=O)O (stereo partly drawn),"activity change, negative = inhibition",[1],-9.74% [at 23.6 µM]
same,Potency,[2],inactive
same,"activity change, negative = inhibition",[3],3.26% [at 15.8 µM]
same,"activity change, negative = inhibition",[4],15.7% [at 23.6 µM]
OC(CN1CCC(Cc2ccc(F)cc2)CC1)c1ccc(Cl)cc1 (stereo not drawn),Potency,[1],inactive
same,Potency,[2],inactive
same,Potency,[3],0.0849 µM (active)
same,Potency,[4],inactive
CC(=O)OC[C@H]1O[C@@H](n2ncc(=O)[nH]c2=O)[C@H](OC(C)=O)[C@@H]1OC(C)=O,Potency,[1],inactive
same,Potency,[2],inactive
same,Potency,[3],inactive
same,Potency,[4],inactive
CC(COCCO)OCCO (stereo not drawn),Potency,[1],inactive
same,Potency,[2],inactive
same,Potency,[4],inactive
CC(C)(C)OCC1CO1 (stereo not drawn),Potency,[1],inactive
same,Potency,[2],inactive
same,Potency,[3],inactive
same,Potency,[4],inactive
CCO[Si](CCCCl)(OCC)OCC,Potency,[1],35.3 µM (active)
same,Potency,[2],inactive
same,Potency,[3],inactive
same,Potency,[4],3.53 µM (active)
CCOC(=O)C(F)(F)F,Potency,[1],inactive
same,Potency,[2],inactive
same,Potency,[3],inactive
same,Potency,[4],inactive
CC1OC(=O)C(C)OC1=O (stereo not drawn),Potency,[1],inactive
same,Potency,[2],inactive
same,Potency,[3],inactive
same,Potency,[4],inactive
CCCCC(CC)COC(=O)CCCCCCCCC(=O)OCC(CC)CCCC (stereo not drawn),Potency,[1],inactive
same,Potency,[2],39.9 µM (active)
same,Potency,[3],inactive
same,Potency,[4],inactive
CNC(=O)CN(CCN(CCN(CC(=O)[O-])CC(=O)NC)CC(=O)[O-])CC(=O)[O-].O.[Gd+3],Potency,[1],inactive
same,Potency,[2],inactive
same,Potency,[3],inactive
same,Potency,[4],inactive
CC(C)(C)Cl,Potency,[1],inactive
same,Potency,[2],inactive
same,Potency,[3],inactive
same,Potency,[4],inactive
CC(C)=CCC/C(C)=C/CC/C(C)=C/CO,Potency,[1],17.8 µM (active)
same,Potency,[2],28.3 µM (active)
same,Potency,[4],25.2 µM (active)
C1CCCNCCC1,Potency,[1],inactive
same,Potency,[2],inactive
same,Potency,[3],inactive
same,Potency,[4],inactive
COC(C)OC,Potency,[1],inactive
same,Potency,[2],inactive
same,Potency,[3],inactive
same,Potency,[4],inactive
C=C(C)C(=O)OCC,Potency,[1],inactive
same,Potency,[2],inactive
same,Potency,[3],inactive
same,Potency,[4],inactive
CC1(c2ccccc2)OC(C(=O)O)=CC1=O (stereo not drawn),Potency,[1],inactive
same,Potency,[2],inactive
same,Potency,[3],inactive
same,Potency,[4],inactive
Nc1ncn([C@H]2C[C@H](O)[C@@H](CO)O2)c(=O)n1,Potency,[1],inactive
same,Potency,[2],inactive
same,Potency,[3],inactive
same,Potency,[4],inactive
CCc1c(C(=O)NN2CCCCC2)nn(-c2ccc(Cl)cc2Cl)c1-c1ccc(Br)cc1,Potency,[1],8.94 µM (active)
same,Potency,[2],inactive
same,Potency,[4],inactive
CC(C)CC(=O)C1C(=O)c2ccccc2C1=O,Potency,[1],17.8 µM (active)
same,Potency,[2],35.6 µM (active)
same,Potency,[3],inactive
same,Potency,[4],inactive
Nc1c(CC(=O)O)cccc1C(=O)c1ccc(Br)cc1,Potency,[1],inactive
same,Potency,[2],inactive
same,Potency,[3],inactive
same,Potency,[4],inactive
NC(=O)C(c1ccccc1)(c1ccccc1)[C@@H]1CCN(CCc2ccc3c(c2)CCO3)C1,Potency,[1],inactive
same,Potency,[2],inactive
same,Potency,[4],inactive
NS(=O)(=O)c1ccc(N2CCCCS2(=O)=O)cc1,Potency,[1],inactive
same,Potency,[2],inactive
same,Potency,[3],inactive
same,Potency,[4],inactive
